From PubChem BioAssay (EPA / NIEHS)
Records with an inconclusive call do not appear. Active and inactive are the calls of the source. How the source made its calls, unless noted: active means hit-call score of the fitted dose curve at least 0.9, where 1 is the maximum; inconclusive means response in the unintended direction; inactive means score below 0.9.

Legend:
[1] = ATG_TCF_b_cat_CIS: Attagene CIS-FACTORIAL HepG2 Assay for human T-Cell-Factor with beta-catenin (TCF/b-cat) (AID 2282965; active means hit-call score of the fitted dose curve at least 0.9, where 1 is the maximum; inactive means score below 0.9); settings: HepG2 TCF/beta-catenin cis-reporter transcription, actives raise or lower the signal
How it was run: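 HepG2, transient MRTU transfection, cis-element-driven reporters (endogenous TFs). 24 h compound exposure. Readout: reporter mRNA by RT-PCR + 6-FAM primer extension, HpaI digest, capillary electrophoresis. Gain/loss fit vs DMSO baseline.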

[2] = ATG_TGFb_CIS: Attagene CIS-FACTORIAL HepG2 Assay for human Transforming Growth Factor (TGF) (AID 2282967; active means hit-call score of the fitted dose curve at least 0.9, where 1 is the maximum; inactive means score below 0.9); settings: HepG2 Attagene CIS TGFb reporter, mRNA transcription; actives raise or lower the signal
How it was run: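 Bidirectional fitting relative to DMSO gave the endpoint. Underlying data: reporter mRNA from HepG2 cells carrying transiently transfected cis-regulated reporter constructs, harvested 24 h after dosing and analyzed by RT-PCR and capillary electrophoresis.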

[3] = ATG_VDRE_CIS: Attagene CIS-FACTORIAL HepG2 Assay for human Vitamin D Receptor Element (VDRE) (AID 2282968; active means hit-call score of the fitted dose curve at least 0.9, where 1 is the maximum; inactive means score below 0.9); settings: HepG2 VDRE cis-reporter transcription, actives raise or lower the signal
How it was run: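 Transiently transfected HepG2 cells carrying cis-regulated reporter transcription units were exposed for 24 h. Reporter mRNA was measured by RT-PCR with fluorescent labelling and capillary electrophoresis, and fitted in both directions against DMSO.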

[4] = target: Estrogen receptor (Homo sapiens) (UniProt P03372); assay: ATG_ERa_TRANS: Attagene TRANS-FACTORIAL HepG2 Assay for human Estrogen Receptor alpha (ERa) (AID 2282970); settings: HepG2 Attagene TRANS ERa GAL4 reporter, mRNA
Estrogen receptor (Homo sapiens), sequence (P03372 whole entry, looked up, the tested form may be a part): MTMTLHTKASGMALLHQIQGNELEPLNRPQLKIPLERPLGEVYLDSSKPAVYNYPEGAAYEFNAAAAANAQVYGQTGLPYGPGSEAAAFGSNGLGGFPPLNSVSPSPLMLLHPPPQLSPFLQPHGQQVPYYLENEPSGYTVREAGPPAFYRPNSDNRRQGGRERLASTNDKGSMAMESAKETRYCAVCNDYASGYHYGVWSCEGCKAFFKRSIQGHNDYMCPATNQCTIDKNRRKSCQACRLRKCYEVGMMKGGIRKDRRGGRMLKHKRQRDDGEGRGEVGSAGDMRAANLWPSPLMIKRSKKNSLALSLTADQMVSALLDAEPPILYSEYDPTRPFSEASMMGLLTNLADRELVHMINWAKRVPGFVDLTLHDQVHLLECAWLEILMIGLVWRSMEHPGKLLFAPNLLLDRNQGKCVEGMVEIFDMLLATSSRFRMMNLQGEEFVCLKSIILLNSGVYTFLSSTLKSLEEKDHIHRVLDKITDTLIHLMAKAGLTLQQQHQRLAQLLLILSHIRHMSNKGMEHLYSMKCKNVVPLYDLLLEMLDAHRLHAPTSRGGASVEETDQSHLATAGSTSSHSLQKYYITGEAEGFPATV
How it was run: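 HepG2 cells transiently transfected with multiplexed GAL4-UAS reporter units; ERa activity read via exogenous chimeric NR-Gal4 protein. After 24 hour compound exposure, reporter mRNA measured by RT-PCR with 6-FAM labelling and capillary electrophoresis; gain-of-signal fitted relative to DMSO.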

[5] = ATG_M_19_TRANS: Attagene TRANS-FACTORIAL HepG2 Assay for M19 Transcription Factor (Internal Marker) (AID 2282974); settings: HepG2 Attagene TRANS-FACTORIAL M19 internal marker reporter
How it was run: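 HepG2 transiently transfected with GAL4-UAS multiplex reporter constructs, exposed 24 h; reporter RNA quantified by RT-PCR, 6-FAM labeling, HpaI digestion and capillary electrophoresis; internal background marker fitted upward versus DMSO.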

[6] = target: Glucocorticoid receptor (Homo sapiens) (UniProt P04150); assay: ATG_GR_TRANS: Attagene TRANS-FACTORIAL HepG2 Assay for human Glucocorticoid Receptor (GR) (AID 2282978); settings: HepG2 Attagene TRANS GR reporter, mRNA transcription;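 further: activators score as hits since higher reporter transcript over DMSO is fitted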
Glucocorticoid receptor (Homo sapiens), sequence (P04150 whole entry, looked up, the tested form may be a part): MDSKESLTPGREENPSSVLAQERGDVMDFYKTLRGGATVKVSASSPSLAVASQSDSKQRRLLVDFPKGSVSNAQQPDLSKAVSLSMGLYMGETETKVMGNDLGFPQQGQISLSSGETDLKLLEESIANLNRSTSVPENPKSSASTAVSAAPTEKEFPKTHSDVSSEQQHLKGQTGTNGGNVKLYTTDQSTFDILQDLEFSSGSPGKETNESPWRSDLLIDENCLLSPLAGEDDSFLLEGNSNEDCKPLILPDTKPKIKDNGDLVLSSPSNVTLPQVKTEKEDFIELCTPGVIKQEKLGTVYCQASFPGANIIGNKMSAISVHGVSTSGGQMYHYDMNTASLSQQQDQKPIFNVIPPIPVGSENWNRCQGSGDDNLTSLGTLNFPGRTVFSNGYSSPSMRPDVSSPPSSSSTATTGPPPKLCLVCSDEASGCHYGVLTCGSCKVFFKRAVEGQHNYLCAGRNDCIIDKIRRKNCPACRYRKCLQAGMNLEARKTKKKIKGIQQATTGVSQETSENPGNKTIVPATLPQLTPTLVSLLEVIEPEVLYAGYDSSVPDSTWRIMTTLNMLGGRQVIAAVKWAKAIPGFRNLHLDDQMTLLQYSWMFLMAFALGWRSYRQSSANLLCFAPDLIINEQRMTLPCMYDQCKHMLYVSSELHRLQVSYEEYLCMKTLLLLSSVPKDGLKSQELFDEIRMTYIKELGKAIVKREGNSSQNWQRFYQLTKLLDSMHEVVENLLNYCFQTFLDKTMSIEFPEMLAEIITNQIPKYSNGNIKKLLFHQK
How it was run: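 HepG2 cells transiently transfected with GAL4-UAS reporter units and exogenous GR-Gal4 chimera, dosed 24 h. Reporter mRNA by RT-PCR, FAM labeling, HpaI digest and capillary electrophoresis; gain-of-signal fit versus DMSO.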

[7] = target: Hepatocyte nuclear factor 4-alpha (Homo sapiens) (UniProt P41235); assay: ATG_HNF4a_TRANS: Attagene TRANS-FACTORIAL HepG2 Assay for human Hepatocyte Nuclear Factor 4 alpha (HNF4a) (AID 2282982); settings: HepG2 HNF4a transactivation reporter, mRNA readout
Hepatocyte nuclear factor 4-alpha (Homo sapiens), sequence (P41235 whole entry, looked up, the tested form may be a part): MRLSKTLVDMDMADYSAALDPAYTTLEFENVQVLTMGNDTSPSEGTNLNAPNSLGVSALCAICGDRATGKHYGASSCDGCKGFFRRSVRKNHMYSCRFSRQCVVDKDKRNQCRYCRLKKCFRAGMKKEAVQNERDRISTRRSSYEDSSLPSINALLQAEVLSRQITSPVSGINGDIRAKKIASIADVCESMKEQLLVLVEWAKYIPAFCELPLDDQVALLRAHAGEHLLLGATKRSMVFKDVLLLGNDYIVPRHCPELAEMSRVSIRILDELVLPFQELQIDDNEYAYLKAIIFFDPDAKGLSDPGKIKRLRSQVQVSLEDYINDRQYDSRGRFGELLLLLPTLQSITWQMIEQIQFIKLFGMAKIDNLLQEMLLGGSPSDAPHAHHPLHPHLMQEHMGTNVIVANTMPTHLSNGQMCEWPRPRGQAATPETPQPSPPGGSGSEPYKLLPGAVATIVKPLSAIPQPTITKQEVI
How it was run: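 HepG2 cells transiently transfected with HNF4a-Gal4 chimera and GAL4-UAS reporter units, dosed for 24 h. Reporter mRNA measured by RT-PCR, fluorescent primer extension and capillary electrophoresis; gain-of-signal fitted relative to DMSO.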

[8] = ATG_M_32_TRANS: Attagene TRANS-FACTORIAL HepG2 Assay for M32 Transcription Factor (Internal Marker) (AID 2282984); settings: HepG2 Attagene TRANS M32 internal marker reporter
How it was run: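 HepG2 cells transiently transfected with GAL4-UAS reporter units, dosed for 24 hours. Reporter mRNA quantified by RT-PCR, 6-FAM labelling, HpaI digestion and capillary electrophoresis; internal-marker signal fitted upward relative to DMSO.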

[9] = target: Nuclear receptor subfamily 4 group A member 2 (Homo sapiens) (UniProt P43354); assay: ATG_NURR1_TRANS: Attagene TRANS-FACTORIAL HepG2 Assay for human Nuclear Receptor Related Protein 1 (NURR1) (AID 2282985); settings: HepG2 Attagene TRANS reporter, mRNA readout
How it was run: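 HepG2 cells transiently transfected with NURR1-Gal4 chimera and GAL4-UAS reporter units; after 24 hr compound exposure, reporter mRNA quantified by RT-PCR and capillary electrophoresis; gain of signal fitted against DMSO.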

[10] = target: Transcriptional activator Myb (Homo sapiens) (UniProt P10242); assay: ATG_Myb_CIS: Attagene CIS-FACTORIAL HepG2 Assay for human Myeloblastosis (Myb) Proto-Oncogene Transcription Factor (AID 2282986; active means hit-call score of the fitted dose curve at least 0.9, where 1 is the maximum; inactive means score below 0.9); settings: HepG2 Attagene CIS-FACTORIAL Myb reporter transcription; actives raise or lower the signal
Transcriptional activator Myb (Homo sapiens), sequence (P10242 whole entry, looked up): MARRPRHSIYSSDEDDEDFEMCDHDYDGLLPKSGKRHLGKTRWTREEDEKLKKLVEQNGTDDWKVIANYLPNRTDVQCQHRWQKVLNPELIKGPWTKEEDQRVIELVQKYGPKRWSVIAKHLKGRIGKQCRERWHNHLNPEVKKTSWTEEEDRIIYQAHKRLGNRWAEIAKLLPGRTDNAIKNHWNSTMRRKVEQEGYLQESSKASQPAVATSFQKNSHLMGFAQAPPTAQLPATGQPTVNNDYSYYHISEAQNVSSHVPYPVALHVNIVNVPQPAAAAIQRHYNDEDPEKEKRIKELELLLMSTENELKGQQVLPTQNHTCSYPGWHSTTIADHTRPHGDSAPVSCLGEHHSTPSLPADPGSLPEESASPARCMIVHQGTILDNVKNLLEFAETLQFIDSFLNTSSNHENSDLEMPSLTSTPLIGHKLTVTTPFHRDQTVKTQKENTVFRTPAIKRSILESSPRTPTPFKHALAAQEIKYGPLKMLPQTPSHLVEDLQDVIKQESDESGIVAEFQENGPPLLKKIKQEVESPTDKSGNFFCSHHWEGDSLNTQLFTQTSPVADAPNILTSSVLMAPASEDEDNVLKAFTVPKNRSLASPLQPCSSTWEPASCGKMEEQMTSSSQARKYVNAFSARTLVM
How it was run: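 Transiently transfected HepG2 cells carrying a multiplexed cis-promoter reporter set report endogenous Myb activity after 24 h compound exposure. Reporter mRNA is read by RT-PCR with capillary electrophoresis of fluorescent products, fitted bidirectionally against DMSO.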

[11] = target: X-box-binding protein 1 (Homo sapiens) (UniProt P17861); assay: ATG_Xbp1_CIS: Attagene CIS-FACTORIAL HepG2 Assay for human X-box Binding Protein 1 (XBP1) (AID 2282972; active means hit-call score of the fitted dose curve at least 0.9, where 1 is the maximum; inactive means score below 0.9); settings: HepG2 XBP1 cis-element reporter, Attagene multiplex; actives raise or lower the signal
X-box-binding protein 1 (Homo sapiens), sequence (P17861 whole entry, looked up): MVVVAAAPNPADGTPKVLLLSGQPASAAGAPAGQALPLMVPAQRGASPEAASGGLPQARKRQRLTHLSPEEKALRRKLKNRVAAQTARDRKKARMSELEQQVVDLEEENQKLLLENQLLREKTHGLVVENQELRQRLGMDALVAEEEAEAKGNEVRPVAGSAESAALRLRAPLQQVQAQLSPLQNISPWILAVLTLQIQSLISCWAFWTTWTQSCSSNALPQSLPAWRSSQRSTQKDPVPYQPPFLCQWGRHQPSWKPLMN
How it was run: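 HepG2 cells transiently transfected with cis-regulated multiple reporter transcription units; endogenous transcription factor activity measured 24 hours after chemical dosing. Reporter mRNA quantified by RT-PCR, 6-FAM primer extension, HpaI digestion and capillary electrophoresis; bidirectional fitting versus DMSO.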

[12] = target: Oxysterols receptor LXR-alpha (Homo sapiens) (UniProt Q13133); assay: ATG_LXRa_TRANS: Attagene TRANS-FACTORIAL HepG2 Assay for human Liver X Receptor alpha (LXRa) (AID 2282980); settings: HepG2 Attagene TRANS reporter, LXRa transactivation
Oxysterols receptor LXR-alpha (Homo sapiens), sequence (Q13133 whole entry, looked up, the tested form may be a part): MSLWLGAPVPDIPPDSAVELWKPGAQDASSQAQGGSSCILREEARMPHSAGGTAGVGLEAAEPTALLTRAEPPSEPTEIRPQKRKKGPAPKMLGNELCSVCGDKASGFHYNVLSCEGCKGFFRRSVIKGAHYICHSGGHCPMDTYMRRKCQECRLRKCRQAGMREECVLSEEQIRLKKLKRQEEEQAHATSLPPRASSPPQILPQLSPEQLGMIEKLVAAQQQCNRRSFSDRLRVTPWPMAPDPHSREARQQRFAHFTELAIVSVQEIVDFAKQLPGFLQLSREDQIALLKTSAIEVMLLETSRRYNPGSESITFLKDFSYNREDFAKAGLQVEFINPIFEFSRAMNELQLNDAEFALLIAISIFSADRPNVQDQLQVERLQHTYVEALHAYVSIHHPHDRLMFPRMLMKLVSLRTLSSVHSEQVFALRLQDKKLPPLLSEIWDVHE
How it was run: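 HepG2 cells were transiently transfected with multiplexed reporter units driven by chimeric LXRa–GAL4 fusion proteins, then dosed for 24 h. Reporter mRNA was quantified by RT-PCR, fluorescent labelling and capillary electrophoresis; gain of signal fitted against DMSO baseline.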

[13] = target: Oxysterols receptor LXR-beta (Homo sapiens) (UniProt P55055); assay: ATG_LXRb_TRANS: Attagene TRANS-FACTORIAL HepG2 Assay for human Liver X Receptor beta (LXRb) (AID 2282981); settings: HepG2 Attagene TRANS GAL4-LXRb reporter, mRNA
Oxysterols receptor LXR-beta (Homo sapiens), sequence (P55055 whole entry, looked up, the tested form may be a part): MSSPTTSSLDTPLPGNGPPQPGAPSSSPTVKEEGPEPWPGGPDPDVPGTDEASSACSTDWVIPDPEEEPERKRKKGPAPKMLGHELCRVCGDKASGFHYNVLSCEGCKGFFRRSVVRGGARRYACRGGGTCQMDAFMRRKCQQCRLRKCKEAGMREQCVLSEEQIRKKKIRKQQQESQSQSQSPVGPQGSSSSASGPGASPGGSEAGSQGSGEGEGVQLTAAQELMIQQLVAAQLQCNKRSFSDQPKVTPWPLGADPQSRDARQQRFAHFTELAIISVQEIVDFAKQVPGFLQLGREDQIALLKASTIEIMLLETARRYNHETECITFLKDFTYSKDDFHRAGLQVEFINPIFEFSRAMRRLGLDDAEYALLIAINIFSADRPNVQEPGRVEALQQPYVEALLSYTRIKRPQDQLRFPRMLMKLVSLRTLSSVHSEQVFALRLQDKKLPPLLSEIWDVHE
How it was run: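 HepG2 cells transiently transfected with GAL4-UAS reporter units for chimeric NR-Gal4 proteins, dosed for 24 h. Reporter transcripts measured by RT-PCR and capillary electrophoresis; gain-of-signal fitting relative to DMSO.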

[14] = ATG_M_06_TRANS: Attagene TRANS-FACTORIAL HepG2 Assay for M06 Transcription Factor (Internal Marker) (AID 2282983); settings: HepG2 Attagene TRANS M06 internal marker reporter;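 further: reporter transcript level by RT-PCR then capillary electrophoresis fluorescence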
How it was run: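 HepG2 cells transiently transfected with multiplexed GAL4-UAS reporter transcription units; after 24 h compound exposure, reporter mRNA measured by RT-PCR, FAM-labelled primer extension, HpaI digestion and capillary electrophoresis. Gain-of-signal fitted versus DMSO baseline; background control readout.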

[15] = target: Steroid hormone receptor ERR1 (Homo sapiens) (UniProt P11474); assay: ATG_ERRa_TRANS: Attagene TRANS-FACTORIAL HepG2 Assay for human Estrogen-Related Receptor alpha (ERRa) (AID 2282971); settings: HepG2 Attagene TRANS reporter, ERRa transactivation
How it was run: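 HepG2 cells transiently transfected with multiplexed GAL4-UAS reporter units reading chimeric ERRa-Gal4 activity; 24 h compound exposure. Reporter mRNA measured by RT-PCR, 6-FAM labelling, HpaI digest and capillary electrophoresis; gain of signal fitted versus DMSO baseline.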

[16] = target: Estrogen-related receptor gamma (Homo sapiens) (UniProt P62508); assay: ATG_ERRg_TRANS: Attagene TRANS-FACTORIAL HepG2 Assay for human Estrogen-Related Receptor gamma (ERRg) (AID 2282977); settings: HepG2 Attagene TRANS reporter, ERRg transactivation;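 further: hits increase reporter signal over DMSO so potencies reflect activators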
Estrogen-related receptor gamma (Homo sapiens), sequence (P62508 whole entry, looked up, the tested form may be a part): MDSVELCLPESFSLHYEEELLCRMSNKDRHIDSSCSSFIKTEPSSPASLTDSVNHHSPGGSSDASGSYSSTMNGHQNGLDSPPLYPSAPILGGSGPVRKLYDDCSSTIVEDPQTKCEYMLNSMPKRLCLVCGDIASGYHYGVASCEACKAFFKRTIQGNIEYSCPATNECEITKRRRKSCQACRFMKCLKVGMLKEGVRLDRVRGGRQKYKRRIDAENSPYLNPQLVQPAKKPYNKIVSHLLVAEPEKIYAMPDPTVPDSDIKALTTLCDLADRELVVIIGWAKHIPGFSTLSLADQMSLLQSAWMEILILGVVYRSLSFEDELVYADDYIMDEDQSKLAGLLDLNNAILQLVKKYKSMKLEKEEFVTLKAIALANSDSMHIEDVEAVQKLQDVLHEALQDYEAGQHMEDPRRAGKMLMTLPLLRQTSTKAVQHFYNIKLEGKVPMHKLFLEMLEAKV
How it was run: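 HepG2 cells transiently transfected with multiplexed GAL4-UAS reporter units driven by chimeric NR-Gal4 proteins; 24 h exposure. Reporter mRNA quantified by RT-PCR, fluorescent labelling, HpaI digestion and capillary electrophoresis; gain of signal vs DMSO.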

[17] = ATG_TAL_CIS: Attagene CIS-FACTORIAL HepG2 Assay for human TAL Basal Promoter (AID 2282966; active means hit-call score of the fitted dose curve at least 0.9, where 1 is the maximum; inactive means score below 0.9;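 further: background control endpoint measuring basal TAL promoter reporter mRNA not a specific factor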); settings: HepG2 Attagene cis-factorial TAL promoter reporter; actives raise or lower the signal
How it was run: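 HepG2 cells were transiently transfected with promoter-driven multiplexed reporter units and dosed for 24 h. Reporter mRNA was measured by RT-PCR with capillary electrophoresis fluorescence; bidirectional fits used DMSO as baseline, serving as a background control.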

[18] = target: Nuclear receptor subfamily 1 group I member 3 (Homo sapiens) (UniProt Q14994); assay: ATG_CAR_TRANS: Attagene TRANS-FACTORIAL HepG2 Assay for human Constitutive Androstane Receptor (CAR) (AID 2282969); settings: HepG2 Attagene TRANS-FACTORIAL CAR reporter;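 further: activators raise reporter mRNA above DMSO so AC50 marks induction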
Nuclear receptor subfamily 1 group I member 3 (Homo sapiens), sequence (Q14994 whole entry, looked up, the tested form may be a part): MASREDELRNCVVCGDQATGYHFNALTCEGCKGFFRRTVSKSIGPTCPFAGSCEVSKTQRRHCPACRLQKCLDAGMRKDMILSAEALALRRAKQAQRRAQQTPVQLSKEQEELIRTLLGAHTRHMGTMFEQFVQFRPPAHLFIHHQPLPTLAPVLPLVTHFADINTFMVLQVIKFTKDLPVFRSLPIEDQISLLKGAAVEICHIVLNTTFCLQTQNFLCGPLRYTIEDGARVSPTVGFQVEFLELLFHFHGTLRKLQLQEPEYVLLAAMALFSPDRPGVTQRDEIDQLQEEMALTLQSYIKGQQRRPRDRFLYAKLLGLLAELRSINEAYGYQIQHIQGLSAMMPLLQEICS
How it was run: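 HepG2 cells transiently transfected with GAL4-UAS reporter units; TRANS format reads activity of exogenous chimeric NR-Gal4 protein. After 24 h dosing, reporter mRNA quantified by RT-PCR, 6-FAM labelling and capillary electrophoresis; gain of signal fitted against DMSO.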

[19] = ATG_GAL4_TRANS: Attagene TRANS-FACTORIAL HepG2 Assay for GAL4 (Internal Marker) (AID 2282976); settings: HepG2 Attagene TRANS GAL4 internal marker reporter
How it was run: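 HepG2 cells transiently transfected with multiplexed GAL4-UAS reporter constructs were dosed for 24 h. Reporter mRNA was measured by RT-PCR, 6-FAM primer extension, HpaI digestion and capillary electrophoresis, and gain of signal was fitted relative to DMSO.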

[20] = target: Bile acid receptor (Homo sapiens) (UniProt Q96RI1); assay: ATG_FXR_TRANS: Attagene TRANS-FACTORIAL HepG2 Assay for Farnesoid X Receptor (FXR) (AID 2282979); settings: HepG2 Attagene TRANS FXR-GAL4 reporter transcription;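 further: hits raise reporter mRNA above DMSO so AC50 marks FXR activation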
Bile acid receptor (Homo sapiens), sequence (Q96RI1 whole entry, looked up, the tested form may be a part): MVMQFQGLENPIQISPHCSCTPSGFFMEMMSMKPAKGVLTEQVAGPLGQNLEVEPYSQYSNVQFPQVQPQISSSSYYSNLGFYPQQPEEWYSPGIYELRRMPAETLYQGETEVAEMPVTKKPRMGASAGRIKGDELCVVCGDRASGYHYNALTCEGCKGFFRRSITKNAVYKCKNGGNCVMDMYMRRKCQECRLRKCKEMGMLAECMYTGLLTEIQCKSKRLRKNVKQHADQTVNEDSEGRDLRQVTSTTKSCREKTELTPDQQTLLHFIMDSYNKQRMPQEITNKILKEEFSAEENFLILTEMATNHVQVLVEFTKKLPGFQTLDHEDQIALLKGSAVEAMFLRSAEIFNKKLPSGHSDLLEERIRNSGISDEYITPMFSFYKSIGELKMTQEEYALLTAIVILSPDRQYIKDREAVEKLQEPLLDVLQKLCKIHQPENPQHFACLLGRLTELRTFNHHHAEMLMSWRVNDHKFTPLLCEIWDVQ
How it was run: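 HepG2 cells transiently transfected with reporter constructs in which a chimeric FXR-GAL4 protein drives a GAL4-UAS reporter; 24 h compound exposure. Reporter mRNA measured by RT-PCR, FAM labelling, HpaI digestion and capillary electrophoresis; gain-of-signal versus DMSO.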

Measured: AC50

COCC(=O)O
inactive: [1] | [2] | [3] | [4] | [5] | [6] | [7] | [8] | [9] | [10]

COC(Cc1ccccc1)OC
inactive: [1] | [2] | [3] | [4] | [11] | [5] | [12] | [13] | [7] | [14] | [8] | [9] | [10]

CCCc1ccc(O)c(OC)c1
inactive: [1] | [3] | [4] | [11] | [14]

CC1=CC(C)C(C=O)CC1 (configuration not stated)
inactive: [1] | [2] | [3] | [4] | [15] | [11] | [16] | [6] | [12] | [13] | [7] | [14] | [8] | [10]

Fc1ccc(Br)cc1
active: [4] 79.7 µM
inactive: [17] | [2] | [3] | [18] | [15] | [11] | [5] | [16] | [6] | [12] | [13] | [8] | [10]

CC(C)[N+](C)(CCOC(=O)C1c2ccccc2Oc2ccccc21)C(C)C
inactive: [2] | [3] | [4] | [5] | [19] | [6] | [20] | [13] | [10]

CCCCC(CC)COS(=O)(=O)O (configuration not stated)
inactive: [17] | [2] | [3] | [4] | [15] | [5] | [19] | [16] | [20] | [7] | [14] | [8] | [10]

CCCCOC(=O)C(C)CC (configuration not stated)
inactive: [17] | [3] | [14] | [9] | [10]

C=CC(=O)OCCCCCCCC(C)C
active: [2] 55 µM
inactive: [17] | [3] | [4] | [11] | [19] | [20] | [12] | [14] | [10]

CC(=O)CCC=C(C)C
inactive: [17] | [2] | [3] | [4] | [19] | [16] | [12] | [14] | [10]

CC1CC(=O)CC(C)(C)C1 (configuration not stated)
inactive: [17] | [2] | [3] | [11] | [6] | [12] | [13] | [14] | [10]

CCOc1ccc(NC(N)=O)cc1
inactive: [2] | [3] | [11] | [19] | [6] | [20] | [12] | [7] | [14] | [8] | [10]

CC(C)OC(=O)c1ccccc1
inactive: [17] | [2] | [3] | [4] | [11] | [16] | [7] | [14] | [10]

O=C(O)c1ccc2c(c1)C(=O)OC2=O
inactive: [17] | [2] | [3] | [11] | [5] | [19] | [6] | [12] | [14] | [9] | [10]
